The source of these data is PubChem BioAssay (EPA / NIEHS).

The term AC50 denotes the midpoint of the concentration-response curve, whichever way the signal moves.

Assay [1] is described as follows: ATG_TCF_b_cat_CIS: Attagene CIS-FACTORIAL HepG2 Assay for human T-Cell-Factor with beta-catenin (TCF/b-cat) (AID 2282965; active = hit-call score of the fitted dose curve at least 0.9, where 1 is the maximum; inactive = score below 0.9). The note with it: HepG2 TCF/beta-catenin cis-reporter transcription, actives raise or lower the signal. The method, boiled down: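 Endogenous TCF/LEF activity read as reporter transcript level via RT-PCR and capillary electrophoresis fluorescence in transfected HepG2, 24 h exposure; gain or loss of signal fitted against DMSO controls.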

Assay [2] in a line: ATG_TAL_CIS: Attagene CIS-FACTORIAL HepG2 Assay for human TAL Basal Promoter (AID 2282966; active = hit-call score of the fitted dose curve at least 0.9, where 1 is the maximum; inactive = score below 0.9;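 note: background control endpoint measuring basal TAL promoter reporter mRNA not a specific factor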). The note with it: HepG2 Attagene cis-factorial TAL promoter reporter; actives raise or lower the signal. The method, boiled down:
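Human hepatoma HepG2 cells, transfected with promoter-regulated reporter units, were treated 24 h. Reporter transcript levels, measured through RT-PCR and capillary electrophoresis, were fitted for gain or loss relative to DMSO.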

A short description of assay [3]: ATG_TGFb_CIS: Attagene CIS-FACTORIAL HepG2 Assay for human Transforming Growth Factor (TGF) (AID 2282967; active = hit-call score of the fitted dose curve at least 0.9, where 1 is the maximum; inactive = score below 0.9). The note with it: HepG2 Attagene CIS TGFb reporter, mRNA transcription; actives raise or lower the signal. In short, it runs like this:
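Liver HepG2 line, cis-factorial reporter panel, 24 h dosing. Quantitation: RT-PCR products labeled with 6-FAM, cut with HpaI, resolved by capillary electrophoresis; DMSO-referenced bidirectional analysis.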

Assay [4] can be described thus: ATG_VDRE_CIS: Attagene CIS-FACTORIAL HepG2 Assay for human Vitamin D Receptor Element (VDRE) (AID 2282968; active = hit-call score of the fitted dose curve at least 0.9, where 1 is the maximum; inactive = score below 0.9). The note with it: HepG2 VDRE cis-reporter transcription, actives raise or lower the signal. In short, it runs like this:
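Measures endogenous factor activity through cis-element-driven reporter transcripts in transiently transfected HepG2. Cells are treated 24 h; reporter mRNA is quantified by RT-PCR and capillary electrophoresis; fitting is bidirectional.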

The target of assay [5] is Estrogen receptor (Homo sapiens) (UniProt P03372). Description: ATG_ERa_TRANS: Attagene TRANS-FACTORIAL HepG2 Assay for human Estrogen Receptor alpha (ERa) (AID 2282970). The note with it: HepG2 Attagene TRANS ERa GAL4 reporter, mRNA. The method, boiled down:
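Signal derives from fluorescence of labelled reporter PCR fragments separated by capillary electrophoresis. HepG2 cells transiently carrying multiple GAL4-UAS reporter units were treated 24 hours, and induction above DMSO baseline was fitted as activity.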

Assay [6] addresses X-box-binding protein 1 (Homo sapiens) (UniProt P17861). Description: ATG_Xbp1_CIS: Attagene CIS-FACTORIAL HepG2 Assay for human X-box Binding Protein 1 (XBP1) (AID 2282972; active = hit-call score of the fitted dose curve at least 0.9, where 1 is the maximum; inactive = score below 0.9). The note with it: HepG2 XBP1 cis-element reporter, Attagene multiplex; actives raise or lower the signal. In short, it runs like this:
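Changes in reporter transcript abundance, read by RT-PCR and capillary electrophoresis, reflect endogenous transcription factor activity. Transfected HepG2 cells received compound for 24 hours; DMSO defined baseline for bidirectional analysis.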

The target in assay [7] is Glucocorticoid receptor (Homo sapiens) (UniProt P04150). The assay can be described thus: ATG_GR_TRANS: Attagene TRANS-FACTORIAL HepG2 Assay for human Glucocorticoid Receptor (GR) (AID 2282978).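 Note: activators score as hits since higher reporter transcript over DMSO is fitted.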 The note with it: HepG2 Attagene TRANS GR reporter, mRNA transcription. The method, boiled down:
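HepG2 cells transiently transfected with GAL4-UAS reporter units and exogenous GR-Gal4 chimera, dosed 24 h. Reporter mRNA by RT-PCR, FAM labeling, HpaI digest and capillary electrophoresis; gain-of-signal fit versus DMSO.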

Assay [8] deals with Bile acid receptor (Homo sapiens) (UniProt Q96RI1). The assay can be described thus: ATG_FXR_TRANS: Attagene TRANS-FACTORIAL HepG2 Assay for Farnesoid X Receptor (FXR) (AID 2282979).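 Note: hits raise reporter mRNA above DMSO so AC50 marks FXR activation.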 The note with it: HepG2 Attagene TRANS FXR-GAL4 reporter transcription. The method, boiled down: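 After 24 h chemical treatment of transfected HepG2 cells, GAL4-UAS reporter transcripts driven by an exogenous FXR-GAL4 fusion were measured by RT-PCR and capillary electrophoresis. Increases over DMSO were fitted.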
Sequence of Bile acid receptor (Homo sapiens) (Q96RI1 whole entry, looked up, the tested form may be a part): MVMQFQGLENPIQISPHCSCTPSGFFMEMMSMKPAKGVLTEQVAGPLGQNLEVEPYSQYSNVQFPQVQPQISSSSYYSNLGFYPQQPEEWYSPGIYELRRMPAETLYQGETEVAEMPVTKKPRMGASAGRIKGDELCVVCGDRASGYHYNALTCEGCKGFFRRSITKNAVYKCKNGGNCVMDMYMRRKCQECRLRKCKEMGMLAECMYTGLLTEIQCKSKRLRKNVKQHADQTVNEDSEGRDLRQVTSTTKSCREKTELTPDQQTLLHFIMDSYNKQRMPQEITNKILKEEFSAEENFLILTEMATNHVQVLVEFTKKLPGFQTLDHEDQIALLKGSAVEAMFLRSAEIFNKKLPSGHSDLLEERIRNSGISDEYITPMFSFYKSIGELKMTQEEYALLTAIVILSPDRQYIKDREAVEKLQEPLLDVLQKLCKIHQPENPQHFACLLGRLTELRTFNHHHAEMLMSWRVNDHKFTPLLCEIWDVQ

Assay [9] deals with Oxysterols receptor LXR-beta (Homo sapiens) (UniProt P55055). Description: ATG_LXRb_TRANS: Attagene TRANS-FACTORIAL HepG2 Assay for human Liver X Receptor beta (LXRb) (AID 2282981). The note with it: HepG2 Attagene TRANS GAL4-LXRb reporter, mRNA. The method, boiled down:
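After 24 h of chemical treatment, transfected HepG2 cells yield total RNA; reporter cDNA is PCR-amplified, FAM-labelled, HpaI-cut and run on capillary electrophoresis. Signal reflects chimeric LXRb-Gal4 activity on GAL4-UAS reporters.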

Assay [10] concerns the target Hepatocyte nuclear factor 4-alpha (Homo sapiens) (UniProt P41235). Description: ATG_HNF4a_TRANS: Attagene TRANS-FACTORIAL HepG2 Assay for human Hepatocyte Nuclear Factor 4 alpha (HNF4a) (AID 2282982). The note with it: HepG2 HNF4a transactivation reporter, mRNA readout. The method, boiled down: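 Multiplexed reporter assay: transfected HepG2, 24 h exposure, total RNA → oligo(dT) RT → PCR → 6-FAM extension → HpaI digest → CE fluorescence. DMSO = negative control.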

Assay [11] is described as follows: ATG_M_06_TRANS: Attagene TRANS-FACTORIAL HepG2 Assay for M06 Transcription Factor (Internal Marker) (AID 2282983). The note with it: HepG2 Attagene TRANS M06 internal marker reporter. The method, boiled down:
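Multi-reporter-transfected HepG2, 24 h treatment; reporter transcripts quantified via RT-PCR, primer-extension labelling and CE. DMSO-normalized gain-of-signal fit.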

Assay [12] can be described thus: ATG_M_32_TRANS: Attagene TRANS-FACTORIAL HepG2 Assay for M32 Transcription Factor (Internal Marker) (AID 2282984). The note with it: HepG2 Attagene TRANS M32 internal marker reporter. In short, it runs like this:
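Cell-based TRANS-format assay in HepG2: exogenous chimeric GAL4 reporter units transiently expressed, compounds applied 24 h. Reporter mRNA detected by RT-PCR plus capillary electrophoresis; this readout is an internal background marker.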

Assay [13] can be described thus: ATG_GAL4_TRANS: Attagene TRANS-FACTORIAL HepG2 Assay for GAL4 (Internal Marker) (AID 2282976). The note with it: HepG2 Attagene TRANS GAL4 internal marker reporter. In short, it runs like this: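 Liver HepG2 line bearing multiplexed GAL4-UAS reporter constructs; 24 h chemical treatment. Transcripts were quantified as fluorescent fragments on capillary electrophoresis after RT-PCR and HpaI cut, with activity fitted upward from DMSO.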

For assay [14], the target named is Nuclear receptor subfamily 4 group A member 2 (Homo sapiens) (UniProt P43354). The assay can be described thus: ATG_NURR1_TRANS: Attagene TRANS-FACTORIAL HepG2 Assay for human Nuclear Receptor Related Protein 1 (NURR1) (AID 2282985). The note with it: HepG2 Attagene TRANS reporter, mRNA readout. In short, it runs like this: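 Measures transcriptional activation by an exogenous NR-Gal4 chimera in transfected HepG2 liver cells. After 24 h, reporter RNA is reverse-transcribed, amplified and resolved by capillary electrophoresis; DMSO defines baseline.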
Sequence of Nuclear receptor subfamily 4 group A member 2 (Homo sapiens) (P43354 whole entry, looked up, the tested form may be a part): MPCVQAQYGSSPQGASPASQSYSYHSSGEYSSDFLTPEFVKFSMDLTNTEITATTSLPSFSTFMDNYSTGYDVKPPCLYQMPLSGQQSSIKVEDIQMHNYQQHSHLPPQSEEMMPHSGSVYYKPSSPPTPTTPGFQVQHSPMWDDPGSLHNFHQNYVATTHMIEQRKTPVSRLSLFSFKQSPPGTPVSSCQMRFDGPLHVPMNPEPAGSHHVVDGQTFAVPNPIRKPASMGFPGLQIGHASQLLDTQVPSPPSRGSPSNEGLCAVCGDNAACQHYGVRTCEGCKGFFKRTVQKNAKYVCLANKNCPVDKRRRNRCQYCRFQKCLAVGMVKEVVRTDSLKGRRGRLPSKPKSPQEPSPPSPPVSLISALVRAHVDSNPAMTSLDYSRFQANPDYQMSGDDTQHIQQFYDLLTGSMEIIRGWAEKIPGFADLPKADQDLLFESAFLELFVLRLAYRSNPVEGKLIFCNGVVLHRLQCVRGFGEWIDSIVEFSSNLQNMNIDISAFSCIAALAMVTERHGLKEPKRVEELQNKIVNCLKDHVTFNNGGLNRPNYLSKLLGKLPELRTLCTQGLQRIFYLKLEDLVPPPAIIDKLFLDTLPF

Assay [15] concerns the target Nuclear receptor subfamily 1 group I member 3 (Homo sapiens) (UniProt Q14994). Description: ATG_CAR_TRANS: Attagene TRANS-FACTORIAL HepG2 Assay for human Constitutive Androstane Receptor (CAR) (AID 2282969).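 Note: activators raise reporter mRNA above DMSO so AC50 marks induction.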 The note with it: HepG2 Attagene TRANS-FACTORIAL CAR reporter. In short, it runs like this:
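Signal is reporter mRNA induction relative to DMSO, measured 24 h after dosing by RT-PCR with fluorescent primer extension and capillary electrophoresis. Human HepG2 liver cells carried transiently transfected chimeric NR-Gal4/GAL4-UAS reporter constructs.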

Assay [16] has as its target Androgen receptor (Homo sapiens) (UniProt P10275). The assay can be described thus: ATG_AR_TRANS: Attagene TRANS-FACTORIAL HepG2 Assay for human Androgen Receptor (AR) (AID 2282973). The note with it: HepG2 Attagene TRANS-FACTORIAL AR reporter transcription. The method, boiled down:
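Chimeric nuclear receptor–Gal4 activity was assessed in human HepG2 hepatocytes after 24 h chemical dosing. Induced reporter mRNA was detected via labelled RT-PCR fragments on capillary electrophoresis, and gain of signal was analysed against DMSO.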

Assay [17] is described as follows: ATG_M_19_TRANS: Attagene TRANS-FACTORIAL HepG2 Assay for M19 Transcription Factor (Internal Marker) (AID 2282974). The note with it: HepG2 Attagene TRANS-FACTORIAL M19 internal marker reporter. In short, it runs like this: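 HepG2 transiently transfected with GAL4-UAS multiplex reporter constructs, exposed 24 h; reporter RNA quantified by RT-PCR, 6-FAM labeling, HpaI digestion and capillary electrophoresis; internal background marker fitted upward versus DMSO.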

Inconclusive results are not listed. The source made the active and inactive calls. Rule for the calls, unless noted: active = hit-call score of the fitted dose curve at least 0.9, where 1 is the maximum; inconclusive = response in the unintended direction; inactive = score below 0.9.

Sequence of Estrogen receptor (Homo sapiens) (P03372 whole entry, looked up, the tested form may be a part): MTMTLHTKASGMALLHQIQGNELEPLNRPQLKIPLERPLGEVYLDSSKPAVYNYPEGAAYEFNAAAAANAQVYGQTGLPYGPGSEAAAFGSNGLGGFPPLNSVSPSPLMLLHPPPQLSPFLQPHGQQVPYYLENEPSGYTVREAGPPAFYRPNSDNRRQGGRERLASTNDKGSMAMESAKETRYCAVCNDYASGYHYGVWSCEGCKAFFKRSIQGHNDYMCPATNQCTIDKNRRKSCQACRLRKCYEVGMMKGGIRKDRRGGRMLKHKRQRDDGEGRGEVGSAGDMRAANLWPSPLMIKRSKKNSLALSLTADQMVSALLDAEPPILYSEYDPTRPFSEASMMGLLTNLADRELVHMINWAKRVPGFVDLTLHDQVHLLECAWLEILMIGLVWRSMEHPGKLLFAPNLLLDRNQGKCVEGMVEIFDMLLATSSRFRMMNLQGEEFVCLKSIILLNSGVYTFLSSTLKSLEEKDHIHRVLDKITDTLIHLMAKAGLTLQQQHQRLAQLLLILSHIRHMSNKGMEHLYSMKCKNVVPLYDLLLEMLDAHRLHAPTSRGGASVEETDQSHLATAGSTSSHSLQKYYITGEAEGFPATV
Sequence of X-box-binding protein 1 (Homo sapiens) (P17861 whole entry, looked up): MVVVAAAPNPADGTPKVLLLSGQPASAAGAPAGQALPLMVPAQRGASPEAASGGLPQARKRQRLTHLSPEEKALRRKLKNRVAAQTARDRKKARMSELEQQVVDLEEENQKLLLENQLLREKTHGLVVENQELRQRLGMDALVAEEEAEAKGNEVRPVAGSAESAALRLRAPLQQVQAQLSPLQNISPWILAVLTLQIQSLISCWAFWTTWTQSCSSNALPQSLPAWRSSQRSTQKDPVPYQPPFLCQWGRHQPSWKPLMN
Sequence of Glucocorticoid receptor (Homo sapiens) (P04150 whole entry, looked up, the tested form may be a part): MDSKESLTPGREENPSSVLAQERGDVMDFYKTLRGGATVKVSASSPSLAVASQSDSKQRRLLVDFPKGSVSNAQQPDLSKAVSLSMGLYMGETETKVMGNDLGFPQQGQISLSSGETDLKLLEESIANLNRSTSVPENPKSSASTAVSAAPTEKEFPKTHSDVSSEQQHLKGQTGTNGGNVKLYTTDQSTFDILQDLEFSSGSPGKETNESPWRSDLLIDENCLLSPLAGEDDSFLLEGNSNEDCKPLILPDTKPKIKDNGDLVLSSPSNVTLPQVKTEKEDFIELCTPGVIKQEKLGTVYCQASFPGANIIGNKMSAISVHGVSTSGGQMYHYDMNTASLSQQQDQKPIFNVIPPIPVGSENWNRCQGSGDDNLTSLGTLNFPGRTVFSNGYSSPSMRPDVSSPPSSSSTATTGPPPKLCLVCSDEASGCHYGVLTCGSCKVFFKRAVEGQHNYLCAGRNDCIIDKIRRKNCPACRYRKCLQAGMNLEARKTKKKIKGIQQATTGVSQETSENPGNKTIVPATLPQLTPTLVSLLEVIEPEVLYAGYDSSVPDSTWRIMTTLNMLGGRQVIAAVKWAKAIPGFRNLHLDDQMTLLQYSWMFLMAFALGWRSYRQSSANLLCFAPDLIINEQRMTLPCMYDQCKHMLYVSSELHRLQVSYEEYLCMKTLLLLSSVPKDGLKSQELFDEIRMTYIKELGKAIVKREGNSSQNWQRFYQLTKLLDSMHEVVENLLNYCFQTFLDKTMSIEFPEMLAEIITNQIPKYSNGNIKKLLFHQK
Sequence of Oxysterols receptor LXR-beta (Homo sapiens) (P55055 whole entry, looked up, the tested form may be a part): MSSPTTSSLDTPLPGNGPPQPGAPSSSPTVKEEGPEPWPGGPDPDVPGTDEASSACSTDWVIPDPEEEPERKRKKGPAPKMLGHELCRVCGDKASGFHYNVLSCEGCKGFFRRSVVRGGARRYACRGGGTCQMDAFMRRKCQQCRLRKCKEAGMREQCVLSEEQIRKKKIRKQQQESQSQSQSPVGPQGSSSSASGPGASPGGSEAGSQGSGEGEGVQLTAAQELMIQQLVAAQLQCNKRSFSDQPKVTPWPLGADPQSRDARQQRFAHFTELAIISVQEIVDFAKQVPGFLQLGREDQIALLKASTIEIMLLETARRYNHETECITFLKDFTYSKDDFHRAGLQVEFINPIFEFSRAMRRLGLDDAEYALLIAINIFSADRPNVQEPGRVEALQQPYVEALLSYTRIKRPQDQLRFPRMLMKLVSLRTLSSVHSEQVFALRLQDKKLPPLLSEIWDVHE
Sequence of Hepatocyte nuclear factor 4-alpha (Homo sapiens) (P41235 whole entry, looked up): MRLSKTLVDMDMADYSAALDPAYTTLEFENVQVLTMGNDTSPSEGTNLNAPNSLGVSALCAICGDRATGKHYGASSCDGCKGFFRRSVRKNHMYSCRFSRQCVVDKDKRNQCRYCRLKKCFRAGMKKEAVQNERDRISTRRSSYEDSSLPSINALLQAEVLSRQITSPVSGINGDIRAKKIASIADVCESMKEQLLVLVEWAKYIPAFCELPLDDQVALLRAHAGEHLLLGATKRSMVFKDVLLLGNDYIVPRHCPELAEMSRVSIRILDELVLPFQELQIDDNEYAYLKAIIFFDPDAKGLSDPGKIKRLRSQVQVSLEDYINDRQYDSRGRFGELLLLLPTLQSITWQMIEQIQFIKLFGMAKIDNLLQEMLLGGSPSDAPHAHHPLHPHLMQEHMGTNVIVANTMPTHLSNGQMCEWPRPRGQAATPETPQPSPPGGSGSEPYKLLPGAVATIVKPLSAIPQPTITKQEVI
Sequence of Nuclear receptor subfamily 1 group I member 3 (Homo sapiens) (Q14994 whole entry, looked up, the tested form may be a part): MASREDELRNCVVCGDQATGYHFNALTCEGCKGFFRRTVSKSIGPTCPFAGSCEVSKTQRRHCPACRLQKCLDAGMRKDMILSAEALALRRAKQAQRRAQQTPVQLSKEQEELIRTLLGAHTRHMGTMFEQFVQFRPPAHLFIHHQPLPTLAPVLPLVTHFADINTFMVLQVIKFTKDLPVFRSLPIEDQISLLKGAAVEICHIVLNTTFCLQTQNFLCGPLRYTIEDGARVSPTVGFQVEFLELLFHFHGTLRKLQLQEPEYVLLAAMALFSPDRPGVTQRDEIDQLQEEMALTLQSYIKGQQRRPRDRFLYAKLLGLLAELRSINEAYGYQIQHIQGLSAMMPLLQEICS
Sequence of Androgen receptor (Homo sapiens) (P10275 whole entry, looked up, the tested form may be a part): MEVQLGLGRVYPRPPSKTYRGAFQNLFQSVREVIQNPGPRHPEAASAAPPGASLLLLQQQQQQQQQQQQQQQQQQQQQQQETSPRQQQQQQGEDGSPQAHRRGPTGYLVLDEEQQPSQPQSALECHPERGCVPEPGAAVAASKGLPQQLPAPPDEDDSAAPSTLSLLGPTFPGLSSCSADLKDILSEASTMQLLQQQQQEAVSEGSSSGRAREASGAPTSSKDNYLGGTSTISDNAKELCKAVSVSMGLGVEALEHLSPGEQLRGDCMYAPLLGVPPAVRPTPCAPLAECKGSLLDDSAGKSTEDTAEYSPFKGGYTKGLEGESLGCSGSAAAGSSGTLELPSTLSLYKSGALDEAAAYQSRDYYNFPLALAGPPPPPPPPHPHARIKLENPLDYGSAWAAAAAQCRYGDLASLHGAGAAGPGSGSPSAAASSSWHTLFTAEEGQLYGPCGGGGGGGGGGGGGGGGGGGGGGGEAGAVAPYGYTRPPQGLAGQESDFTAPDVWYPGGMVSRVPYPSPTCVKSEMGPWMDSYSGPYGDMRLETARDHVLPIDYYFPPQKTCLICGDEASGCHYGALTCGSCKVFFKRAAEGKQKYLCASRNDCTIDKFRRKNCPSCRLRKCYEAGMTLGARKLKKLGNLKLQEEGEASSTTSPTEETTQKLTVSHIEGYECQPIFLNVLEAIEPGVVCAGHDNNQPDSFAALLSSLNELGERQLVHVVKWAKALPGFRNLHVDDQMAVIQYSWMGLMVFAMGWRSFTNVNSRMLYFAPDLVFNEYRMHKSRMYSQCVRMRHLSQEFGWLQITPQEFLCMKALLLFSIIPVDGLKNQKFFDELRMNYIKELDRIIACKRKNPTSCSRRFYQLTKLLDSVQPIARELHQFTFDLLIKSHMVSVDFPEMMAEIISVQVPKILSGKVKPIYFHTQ

Take `O=S(=O)(c1ccc(O)cc1)c1ccc(O)cc1`: the outcome in assay [1], in assay [2], in [3], in assay [4], in [6] and in [7] was inactive. The call in assay [8], in assay [9], in assay [10], in assay [11] and in assay [12] was inactive. Moreover, in assay [5], the AC50 was 1.06 µM (active).

In the case of `CC(C)(C)N(NC(=O)c1ccc(Cl)cc1)C(=O)c1ccccc1`, the compound was called inactive in assay [1], in assay [2], in assay [3], in [4], in [5] and in assay [6]. For the same compound, the compound was classed as inactive in [13], in assay [7], in assay [8], in assay [9], in [11] and in assay [14].

For the compound `COP(=O)(O)OC`, the compound was classed as inactive in assay [1], in assay [2], in assay [3], in [15], in [5] and in assay [6]. In addition, the compound was called inactive in assay [16], in assay [7], in [8] and in [11].

With `Oc1ccccc1Br`, the outcome in [1], in assay [2], in assay [3], in assay [4], in assay [6] and in assay [13] was inactive. The result in assay [7], in assay [8] and in assay [11] was inactive.

For the compound `Cn1[nH]nnc1=S`, the compound was classed as inactive in [1], in assay [2], in assay [3], in [4], in assay [6] and in [17]. The call in assay [13], in assay [8], in [9], in assay [11], in [12] and in assay [14] was inactive.

In the case of `CC(Cl)(Cl)C(=O)O`, the call in assay [1], in assay [2], in assay [3], in assay [4], in [5] and in assay [6] was inactive. Also, the compound was called inactive in assay [7], in assay [11] and in assay [12].

As for `COC(N)=O`, the call in assay [1], in assay [2], in [3], in [4], in assay [6] and in assay [17] was inactive. Besides, the outcome in assay [13], in [7] and in assay [11] was inactive.

On to `CCC1(c2ccccc2)C(=O)N=C(O)NC1=O` (stereo unspecified), for which the compound was classed as inactive in assay [1], in [2], in assay [3], in assay [4], in assay [6] and in [13]. Moreover, the call in [9] and in assay [11] was inactive.
